# Screening results deposited in PubChem by several laboratories.
# PREPL inh: inhibits the human prolyl oligopeptidase-like enzyme | Q4J6C6 | recombinant PREPL, fluorescence polarization activity-based probe | inhibition, % at 5.96 µM | hit rate 0.68% among 320,000 | AID 2751;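 also: 0% = enzyme with DMSO and 100% = wells lacking enzyme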
# PP5 inh: inhibitors of human protein phosphatase 5 (PP5). P53041. inhibition, % at 6.7 µM. purified PP5c, OMFP substrate fluorescence. AID 1987. hit rate 0.18% among 320,000;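 active = inhibition above the campaign's mean inhibition across all tested compounds plus 3 SD, cut at about 9.5% in these data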;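 also: 0% = DMSO only and 100% = 100 µM cantharidin control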
# Target sequence (P53041 whole entry, looked up): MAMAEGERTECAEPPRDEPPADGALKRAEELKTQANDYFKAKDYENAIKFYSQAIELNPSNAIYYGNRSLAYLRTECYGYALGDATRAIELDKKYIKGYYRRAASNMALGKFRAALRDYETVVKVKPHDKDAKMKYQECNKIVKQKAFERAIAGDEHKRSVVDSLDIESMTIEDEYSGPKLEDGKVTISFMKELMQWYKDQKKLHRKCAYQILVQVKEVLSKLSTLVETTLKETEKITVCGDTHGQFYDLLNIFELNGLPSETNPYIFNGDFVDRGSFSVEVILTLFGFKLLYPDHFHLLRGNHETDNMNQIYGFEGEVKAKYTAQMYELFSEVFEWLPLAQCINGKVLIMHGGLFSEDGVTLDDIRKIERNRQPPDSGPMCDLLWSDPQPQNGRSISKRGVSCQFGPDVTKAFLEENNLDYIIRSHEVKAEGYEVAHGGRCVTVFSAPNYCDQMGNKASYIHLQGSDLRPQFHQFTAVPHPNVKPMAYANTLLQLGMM
# ANO1 block: blocks the mouse calcium-activated chloride channel TMEM16A; normalized B-score (activity score, 25-100; higher = stronger inhibition) at 10 µM; AID 588511; hit rate 1.2% among 310,000; HEK293 TMEM16A/YFP iodide influx fluorescence, ionomycin; Q8BHY3;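 active = ratio plate-corrected score three or more library SD toward inhibition, starting fluorescence score within five deviations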;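 also: score derived from kinetic fluorescence span divided by baseline fluorescence per well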
# TMEM16A act: activates or potentiates the mouse TMEM16A chloride channel. Q8BHY3. HEK293 TMEM16A/YFP-H148Q/I152L, iodide quench fluorescence; stronger effect = lower value. B-score at 10 µM. hit rate 0.3% among 340,000;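 active = fluorescence-ratio B-score plate-corrected deviation score at least 3 library SD below zero, with starting fluorescence score within 5 deviations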;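 also: channel opened by trigger with iodide after compound preincubation; score built on the fluorescence ratio of max minus min over baseline; more negative score means more quench and so TMEM16A activation or potentiation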
# PP1 counter: PP1-alpha (human) inhibition in PP5 counter-screen; purified PP1alpha, OMFP fluorescence; inhibition, % at 6.7 µM; hit rate 0.9% among 320,000; AID 2235;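 active = inhibition above the mean inhibition of all tested compounds plus 3 SD, computed separately for each screening campaign, cut at about 15% in these data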
# FID counter: counter-screen for HCV NS3 helicase inhibitors: DNA intercalator displacement. inhibition, % at 7.9 µM. hit rate 0.17% among 290,000. DNA fluorescent intercalator displacement, fluorescence; in the data active = inhibition above about 37%;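 also: 0% = vehicle and 100% = reference compound; higher means more ethidium bromide displaced from hairpin DNA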
# PREPL inh cf: confirmation of human PREPL enzyme inhibitors; inhibition, % at 5.96 µM; AID 2803; recombinant PREPL, fluorescence polarization activity probe; hit rate 67% among 2,000; shares compounds with PREPL inh;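 also: 0% = protein with DMSO and 100% = wells lacking protein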
# The depositor's hits bear a star; i = inactive; . = no result given; ! = not active in a repeat. The list is not random: actives were taken first. Their share in the collection is about 2.7%. Rule as the data show it, unless noted: active = inhibition above about 43%; inactive = the rest.
SMILES,PREPL inh,PP5 inh,ANO1 block,TMEM16A act,PP1 counter,FID counter,PREPL inh cf
CN(C)c1ccc(C(CNC(=O)COc2ccc(Cl)cc2)N2CCCC2)cc1 (stereo not drawn),67*,-1,i,i,0,18,53*
Cc1ccc(OCC(=O)Oc2c(C)cccc2C)cc1C,8,0,i,i,-3,-17,.
CCCCCCCCCn1c2c(c(=N)c3c1CCC3)CCCC2,.,.,.,i,.,24,.
Cc1cccnc1NC(=O)CCc1c[nH]c2ccccc12,46*,1,i,i,-1,-12,42
CCCn1c(SCC(=O)c2[nH]c(C)c(C(C)=O)c2C)n[nH]c1=O,12,-1,i,i,-3,-6,.
Cc1nnc(N/N=C/c2cccc(OCc3ccc(Cl)c(Cl)c3)c2)n1N,73*,4,i,i,10,0,65*
CC(NC(=O)c1cccs1)c1nnc(SCc2ccc(Cl)cc2Cl)n1C (stereo not drawn),43*,2,i,i,-5,-24,39
CCOc1ccc(S(=O)(=O)N2CCC(C(=O)N3CCCC3)CC2)cc1C,10,0,i,i,-2,-38,.
Clc1ccc(-c2csc(=Nc3cccnc3)n2CCCn2ccnc2)cc1Cl,56*,-1,i,i,8,6,58*
COc1ccc(OC)c(NC(=O)c2cc3n(n2)C(C(F)(F)F)CC(c2ccc4c(c2)OCO4)N3)c1 (stereo not drawn),43,6,i,i,2,-31,.
Cc1ccc(NS(=O)(=O)c2cc3c4c(cccc4c2)C(=O)NC3=O)cc1C,45*,1,i,i,6,-8,31
CC(=O)Nc1nc(-c2ccc3c(c2)CCN3S(C)(=O)=O)cs1,9,-3,i,i,-9,-1,.
CCOc1cc(C2NC(=O)CCC2[N+](=O)[O-])cc(Br)c1OCC (stereo not drawn),-7,0,i,i,1,-6,.
CCCCN1CC(O)=C(c2nc(-c3ccc(Cl)cc3)cs2)C1=N,20,1,i,i,7,-1,.
O=C(NC(=S)NNC(=O)c1ccco1)c1ccc(Br)cc1,13,-1,i,i,13,-1,.
CCN(CC)S(=O)(=O)c1cc(C(=O)Nc2cc(S(=O)(=O)N3CCOCC3)ccc2N2CCN(C)CC2)ccc1C,.,.,.,i,.,.,.
Cc1cc(C)c(C)c(S(=O)(=O)NCCN2CCOCC2)c1C,-16,-1,i,i,-6,-10,.
Cc1c(Cl)cccc1NC(=O)COC(=O)c1c2c(nc3ccccc13)CCN(Cc1ccccc1)C2,51*,3,i,i,4,-6,46*
CCOC(=O)N1CCN(c2nc3ccc(C(=O)c4ccccc4)cc3n3cnnc23)CC1,61*,1,i,i,-2,-6,31
COC(=O)C(=C/C(C)=C/c1cccnc1)C(=O)OC,4,0,i,i,-3,3,.
CC(C)[C@@H]1CN=C(N)N1C[C@@H]1CCCN1C[C@H](C)N1C[C@@H](Cc2ccccc2)N(CCc2ccc(Cl)c(Cl)c2)C1=N,63*,.,.,.,.,.,61*
COc1c(O)ccc(/C=C(\C#N)c2nc3ccccc3[nH]2)c1[N+](=O)[O-],56*,5,i,i,5,-2,16
N#C/C(=C(/O)CSc1nnc(Cc2cccs2)n1C1CCCCC1)c1nc2ccccc2[nH]1,43*,2,i,i,5,-33,35
Cc1ccccc1OCC(O)Cn1c(=N)n(CCN2CCOCC2)c2ccccc21 (stereo not drawn),56*,4,i,i,2,35,45*!
O=C(C[C@@H]1C/C=C\C[C@@H](Cc2ccc(F)cc2)C(=O)OC[C@@H]2CCCN2C1=O)N[C@H](CO)Cc1ccccc1,48*,.,.,i,.,.,54*
SMILES,PREPL inh,PP5 inh,ANO1 block,TMEM16A act,PP1 counter,FID counter,PREPL inh cf
CC(OC(=O)c1ccc(CN2CCCC2=O)cc1)C(=O)Nc1ccc(Cl)cc1 (stereo not drawn),11,-2,.,i,0,.,.
C[C@H](CO)N1C[C@H](C)[C@@H](CN(C)S(=O)(=O)c2ccc(F)cc2)Oc2c(NC(=O)Cc3ccccc3)cccc2C1=O,44*,.,.,.,.,.,30
C[C@@H]1CN([C@@H](C)CO)C(=O)Cc2cc(NC(=O)Nc3ccc4c(c3)OCO4)ccc2O[C@@H]1CN(C)C(=O)NC1CCCCC1,54*,.,.,.,.,.,46*
O=C(Nc1ccccn1)c1ccc2c(c1)OCCO2,-1,1,i,i,4,3,.
Cc1cc(C(C)(C)C)ccc1OCCCCN1CCCC1,-22,3,i,i,-1,21,.
CC1CCN(C(=O)COC(=O)CCC(=O)c2ccc(Cl)cc2)CC1,0,.,.,i,.,.,.
COc1ccc(C(=O)c2coc3ccc(O)c(CN4CCCCC4)c23)cc1,57*,2,i,i,-2,4,59*
C[C@H](CO)N1C[C@H](C)[C@@H](CN(C)S(=O)(=O)c2ccc(F)cc2)Oc2c(NC(=O)c3ccncc3)cccc2C1=O,.,.,.,i,.,.,.
CC12CCC(=O)N1C(C(=O)N1CCN(c3ccc([N+](=O)[O-])cc3)CC1)CS2 (stereo not drawn),47*,.,.,i,.,.,31
COc1cc(/C=N\NC(=O)c2ccc(Cn3cc(Br)c([N+](=O)[O-])n3)o2)cc(OC)c1O,51*,4,i,i,-5,-2,41
Cc1cc(/C=C(/C#N)c2nc3ccccc3[nH]2)c(C)n1-c1cccc([N+](=O)[O-])c1,44*,6,i,i,4,-7,39
CCC(CN(C)C)Oc1cc(NCc2ccccc2)c2ncn(C(C)C)c2c1 (stereo not drawn),63*,.,.,i,.,.,51*
O=C(O)c1nnn(-c2ccc(F)cc2F)c1-c1ccccc1,-5,-2,i,i,-1,4,.
Cc1ccc(C(=O)N2CCN(c3cccc(Cl)c3)CC2)cc1C,19,2,i,i,-1,-26,.
O=C1CC(C(=O)O)(c2ccccc2)c2cccc(F)c21 (stereo not drawn),5,4,i,i,0,-3,.
Cc1ccc(C(=O)NCC(=O)OCC(=O)c2ccccc2)s1,15,0,.,i,0,.,.
CC(C)N1CCN(c2ccc(OC[C@H]3CO[C@](Cn4cncn4)(c4ccc(Cl)cc4Cl)O3)cc2)CC1,57*,-2,i,i,-2,.,46*
COc1ccc(/C=C/c2nnc(NC(=O)COc3ccccc3)s2)cc1,-8,-2,i,i,0,-4,.
CN(C)c1ccc(CN(C(=O)/C=C/c2ccccc2Cl)C2CCS(=O)(=O)C2)cc1 (stereo not drawn),50*,0,i,i,-2,-28,49*
CN(CC(=O)Nc1ccccc1Cl)C(=O)c1cccc(S(=O)(=O)N2CCN(Cc3ccccc3)CC2)c1,67*,1,i,i,0,.,70*
CCCCCCSc1cccc(-c2nc3ccc(C)cn3c2NCc2ccccc2)c1,13,4,i,i,13,.,.
